Sampled rows, rich in hits. Any-hit rate of the full collection: about 0.86%.
PGK inhibitor = qHTS Assay to Find Inhibitors of Phosphoglycerate Kinase | Phosphoglycerate kinase, glycosomal (Trypanosoma brucei brucei), P07378 | PGK/GAPDH coupled, Kinase-Glo luminescence, 60 min | Potency, µM (titrated, usually from 57.5 µM), usual class: inhibitors | 380,000 tested, 0.043% active; also: nearly all actives have a fitted effect of over 60% in size
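Luminescent ATP detection (Kinase-Glo Plus) follows a 60-minute room-temperature incubation, with wells lacking PGK as controls. Buffer: 100 mM TEA (pH 7.6), 5 mM MgCl2, 0.01% Tween-20. Coupling enzyme GAPDH (100 nM final) supplies unstable 1,3-BPG in-well.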
APE1 inh = qHTS Assay for Inhibitors of the Human Apurinic/apyrimidinic Endonuclease 1 (APE1) | DNA repair nuclease/redox regulator APEX1 (Homo sapiens), P27695 | recombinant APE1, TAMRA/BHQ-2 abasic DNA cleavage fluorescence | Potency, µM (titrated, usually from 65.8 µM), hits mostly inhibitors | 350,000 tested, 0.35% active | AID 2517, 2012; also: nearly all actives have a fitted effect of over 55% in size
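Compound pre-exposure to 0.75 nM APE1, 15 min at ambient temperature. Reaction initiated with 50 nM TAMRA/BHQ-2 THF substrate, read immediately in kinetic mode, 525 nm excitation, 598 nm emission.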
BLM helicase inh = qHTS Assay for Inhibitors of Bloom's syndrome helicase (BLM); 350,000 tested, 0.2% active; recombinant BLM DNA unwinding, fluorescence dequenching; RecQ-like DNA helicase BLM (Homo sapiens), P54132; Potency, µM (titrated, usually from 56.1 µM), usual class: inhibitors; also: nearly all actives have a fitted effect of over 35% in size
RECQ1 inh = qHTS Assay for Inhibitors of RecQ-Like Dna Helicase 1 (RECQ1). RECQ1 DNA unwinding, red fluorescence kinetic read. Potency, µM (highest dose often 57.3 µM), usual class: inhibitors. 240,000 tested, 0.54% active. AID 2549, 2010; also: nearly all actives have a fitted effect of over 30% in size
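50 nM RECQ1T1 preincubated 15 min with compound in Tris pH 8.0 buffer with MgCl2, DTT, Tween-20 and 2.5 ug/ml poly(dI-dC); started with 200 nM TAMRA/BHQ-2 forked duplex and 2 mM ATP. Unwinding read as fluorescence (525/598 nm), two reads 2 h apart.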
FEN1 inh = qHTS Assay for the Inhibitors of Human Flap endonuclease 1 (FEN1); P39748; Recombinant FEN1 flap cleavage, fluorescence, 15 min; Potency, µM (titrated, usually from 114 µM), hits mostly inhibitors; 390,000 tested, 0.35% active; AID 588795, 2011; also: nearly all actives have a fitted effect of over 65% in size
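With each library titrated from low to high concentration, compounds met 10 nM FEN1 for 15 min at room temperature before 50 nM substrate was added; readings at 0 and 15 min fed four-parameter Hill curve fits.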
GLS inh = qHTS for Inhibitors of Glutaminase (GLS). Glutaminase kidney isoform, mitochondrial (Homo sapiens), O94925. 410,000 tested, 0.21% active. GLS enzymatic activity, qHTS titration. Potency, µM (highest dose often 45.5 µM), actives largely listed as inhibitors
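Two-point fluorescence kinetic (t0, 30 min RT) for hKGA; glutamate detected via glutamate oxidase–HRP–Amplex Red. Substrate: 1 mM L-glutamine solution; buffer 45 mM KH2PO4, pH 8.2.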
Hits are given with their value; n = inactive; u = inconclusive; x = no result shown; ! = a repeat was not active. Calls follow the shape of the dose curve; as a rule, active = well fitted curve in the direction sought with a large enough effect; inconclusive = small, poorly fitted or top-dose-only effect, or another doubt; inactive = no such curve, though single readings can be large; an effect the other way counts as inactive or inconclusive.

SMILES	PGK inhibitor	APE1 inh	BLM helicase inh	RECQ1 inh	FEN1 inh	GLS inh
O=C(O)c1cccc(-n2cccc2/C=C2/SC(=O)N(CC(=O)N3CCCC3)C2=O)c1	u	13.4µM	n	x	n	x
CC(C)[C@@H](CC(=O)N[C@@H]1CCCC[C@H]1C(=O)N[C@H](CC(=O)N[C@@H](CCC(=O)O)CC(=O)O)Cc1c[nH]c2ccccc12)NC(=O)C[C@H](Cc1c[nH]c2ccccc12)NC(=O)[C@@H]1CCCC[C@H]1N	x	n	n	n	x	x
O=C1c2c(O)cc(O)cc2O[C@H](c2ccc(O)c(O)c2)[C@H]1O	n	u	n	u	u	n
COc1ccc(C2NC(=S)N3C(c4ccc(OC)c(OC)c4)NC(=S)N23)cc1OC (stereo unspecified)	x	x	x	x	x	n
Cc1ccccc1Cn1c(=O)c2c(nc3n2CCCN3Cc2ccccc2)n(C)c1=O	n	x	x	x	n	11.2µM
COc1cccc(NC(=S)NCCC(c2ccccc2)c2ccccc2)c1	n	u	n	n	n	n
C[N+](C)(CCCCCC[N+](C)(C)C1c2ccccc2-c2ccccc21)C1c2ccccc2-c2ccccc21	x	x	x	x	x	n
CN(C)c1ccc(/C=C/c2ccc3ccccc3[n+]2C)cc1	n	n	u	u	39.8µM	n
Cn1c(N2CCC(C(N)=O)CC2)nc2c1c(=O)n(Cc1ccc(Cl)cc1)c(=O)n2C	n	n	n	n	n	u
COc1ccc(Cc2c3cc(OC)c(OC)cc3cc[n+]2C)cc1OC	n	n	n	n	n	n
CCc1ccccc1-n1c(-c2ccncc2)n[nH]c1=S	n	31.6µM	n	n	n	n
Oc1c(N=Nc2ccc(F)cc2)ccc2ccccc12	n	n	n	x	n	n
O=C(O)/C(=C\c1cccc(F)c1)c1ccc(S(=O)(=O)N2CCCC2)s1	n	n	x	x	n	n
O=C(Cn1ccc(C(F)(F)F)n1)Nc1cccc(S(=O)(=O)N2CCCCC2)c1	n	n	n	n	n	n
CCO[C@H]1OC(C(=O)N2CCN(Cc3ccc4c(c3)OCO4)CC2)=C[C@@H](c2cn(C(C)=O)c3ccccc23)[C@@H]1CCCO	n	n	n	35µM	n	n
C=C1CC2C(=O)N(Cc3ccccc3)C(C(=O)O)C1N2C(=O)OC(C)(C)C (stereo unspecified)	x	n	n	n	n	x
COc1ccc2[nH]c3c(=O)n(Cc4ccc(C(=O)N5CCC(C(N)=O)CC5)cc4)c(=S)[nH]c3c2c1	n	n	n	n	n	22µM
COCc1cc(=O)[nH]c(Nc2nc(C)c3ccccc3n2)n1	n	n	n	n	50.1µM	n
COc1ccc(C(=O)N/C(=C\c2ccc([N+](=O)[O-])cc2)C(=O)NC(CCSC)C(=O)O)cc1 (stereo unspecified)	n	n	n	n	n	n
COc1ccc2c(c1)CCc1c-2nc2ccccc2c1N1CCOCC1	n	u	n	n	50.1µM	n
O=C(O)c1cccc(-n2cccc2C=C2C(=O)c3ccccc3C2=O)c1	n	u	n	n	50.1µM	n
COc1ccc(S(=O)(=O)N2CCN(c3ccc(Cl)c(Cl)c3)CC2)c2ccccc12	n	x	n	x	n	n
CCOc1cc(/C=C2\C(=O)ON=C2c2ccccc2)cc(Br)c1O	n	n	n	x	u	8.91µM
Oc1cc(O)c2c(c1)O[C@H](c1ccc(O)c(O)c1)[C@@H](O)C2	n	11.2µM!	n	u	n	n
Cn1c(N)c(C(=O)COC(=O)c2ccc(Br)o2)c(=O)n(C)c1=O	n	u	n	n	n	n
SMILES	PGK inhibitor	APE1 inh	BLM helicase inh	RECQ1 inh	FEN1 inh	GLS inh
Cc1cccc(OCC(=O)Nc2cc(-c3nc4cc(Cl)ccc4o3)ccc2C)c1	x	x	x	x	n	x
O=C(NCc1ccco1)c1cc2c(s1)CSC2	u	u	n	n	50.1µM	n
COc1cc2c[n+](C)c3c4ccccc4ccc3c2cc1OC	n	x	x	x	6.31µM	n
CSC1=NSC2=NC(=O)/C(=C\c3coc4ccccc4c3=O)C(=N)N12	n	n	n	n	79.4µM	n
O=C1CC(NC(=O)C(F)(F)F)=NN1c1ccccc1	n	n	n	n	n	n
COc1cc(-c2csc(N3CCOCC3)n2)cc(OC)c1OC	n	n	n	n	n	n
CCC1=NN2C(=N)/C(=C\c3cccn3-c3ccc(Br)cc3)C(=O)N=C2S1	n	n	n	n	16µM	n
COc1cc(S(=O)(=O)O)c(C)cc1N=Nc1c(O)ccc2cc(S(=O)(=O)O)ccc12	x	x	x	x	35.5µM	x
CC(C)n1cc(/C=C2/SC(=O)N(CC(=O)N3CCCC3)C2=O)c2ccccc21	n	n	n	n	n	n
O=[N+]([O-])c1cc2c(cc1/C=N/n1c(-c3ccccc3)n[nH]c1=S)OCO2	n	n	18µM	n	n	u
CCOc1ccc(NC(=O)CSc2nc3ccsc3c(=O)n2CCCCC(=O)O)cc1	n	x	x	x	x	n
O=c1ccc(NS(=O)(=O)c2ccccc2Cl)cn1Cc1ccc(Cl)c(Cl)c1	n	n	n	n	71µM	n
O=S(=O)(Nc1c(S(=O)(=O)c2ccccc2)c2nc3ccccc3nc2n1C1CCCCC1)c1ccccc1	n	n	10µM	n	n	n
Cc1cnc(C(=O)OCc2nc3ccsc3c(=O)[nH]2)cn1	n	n	x	x	u	14.1µM
Cc1c(Cl)cccc1NC(=O)CN1C(=O)COc2ccc(S(=O)(=O)Nc3ccccc3)cc21	n	x	n	x	n	n
Cc1ccc(N=Nc2ccc3ccccc3c2O)cc1	u	n	n	x	n	n
Cc1ccc(-c2cc3nccc(-c4cc([N+](=O)[O-])ccc4O)n3n2)cc1	n	x	n	x	n	8.91µM
COc1ccccc1N1C(=O)CC(N(O)c2ccccc2)C1=O (stereo unspecified)	n	n	n	n	n	1.3µM
CCc1ccc(C(=O)c2cn(CC(=O)Nc3ccc(OC)cc3)c3cc4c(cc3c2=O)OCO4)cc1	n	x	n	x	n	n
Cc1ccc(/C=N/N2C(=S)SC(C)(C)C2N(O)C(=O)Nc2ccc([N+](=O)[O-])cc2)cc1 (stereo unspecified)	u	n	n	32µM	n	n
CC(C)Cn1c(=O)c2ccccc2n2c(CCC(=O)Nc3ccc(F)cc3)nnc12	n	x	n	x	n	n
O=C(C[C@@H]1C/C=C\C[C@H](NC(=O)OCC2c3ccccc3-c3ccccc32)C(=O)OC[C@H]2CCCN2C1=O)NCCO	n	10.6µM	x	x	n	n
Cn1c(Oc2ccccc2)nc2c1c(=O)n(Cc1ccc(Cl)cc1Cl)c(=O)n2C	n	x	n	x	n	11µM
Cc1n[nH]c(=S)n(NC(=O)/C=C/C(=O)Nn2c(=S)[nH]nc(C)c2=O)c1=O	u	7.9µM	n	n	45µM	11µM
Oc1c(N=Nc2nn[nH]n2)ccc2ccccc12	x	x	x	x	x	20µM
CCOC(=O)NNc1ccc2nonc2c1[N+](=O)[O-]	u	u	n	u	39.8µM	n

From PubChem
